In all, about 5,700 compounds went through this assay and about 85 (1%) were called active. The sample holds actives, similar compounds and a random draw of the others, so the mix is not that of the screen. Rule as the data show it: active = p53-positive nuclei above about 36% (passing the limit was not always enough); inactive = the rest.
How the values were obtained:
[1] = nuclear p53 accumulation, HPV+ cells – imaging, p53-positive nuclei imaging, 24 h, 48 h (AID 1508601); conditions: 24/48 h
[2] = target: Cellular tumor antigen p53 (Homo sapiens) (UniProt P04637); assay: as above; conditions: 24/48 h, stronger effect = higher value
Chain of Cellular tumor antigen p53 (Homo sapiens) (P04637 whole entry, looked up): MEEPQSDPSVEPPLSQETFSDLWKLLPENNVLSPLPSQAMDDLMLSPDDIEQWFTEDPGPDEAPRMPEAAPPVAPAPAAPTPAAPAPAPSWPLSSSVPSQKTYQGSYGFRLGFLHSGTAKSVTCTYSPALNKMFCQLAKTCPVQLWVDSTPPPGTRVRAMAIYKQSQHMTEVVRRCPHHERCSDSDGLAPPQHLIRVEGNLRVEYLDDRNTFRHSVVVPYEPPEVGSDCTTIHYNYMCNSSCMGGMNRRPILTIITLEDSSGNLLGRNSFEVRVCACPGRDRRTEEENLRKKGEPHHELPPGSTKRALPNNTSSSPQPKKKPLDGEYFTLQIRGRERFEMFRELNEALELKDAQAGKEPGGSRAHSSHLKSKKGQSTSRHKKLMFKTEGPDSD

[3] = measured here: cell number at 24 h, Library stock concentration: 3.33 mM
[4] = measured here: cell number at 48 h, Library stock concentration: 3.33 mM
[5] = Library stock concentration: 3.33 mM
[6] = measured here: p53 positive nuclei at 24 h, Library stock concentration: 3.33 mM
[7] = measured here: cell number at 24 h, Library stock concentration: 80 uM
[8] = measured here: cell number at 24 h, Library stock concentration: 400 uM
[9] = measured here: cell number at 24 h, Library stock concentration: 2 mM
[10] = measured here: cell number at 24 h, Library stock concentration: 10 mM
[11] = measured here: cell number at 48 h, Library stock concentration: 80 uM
[12] = measured here: cell number at 48 h, Library stock concentration: 400 uM
[13] = measured here: cell number at 48 h, Library stock concentration: 2 mM
[14] = measured here: cell number at 48 h, Library stock concentration: 10 mM
[15] = Library stock concentration: 80 uM
[16] = Library stock concentration: 400 uM
[17] = Library stock concentration: 2 mM
[18] = Library stock concentration: 10 mM
[19] = measured here: p53 positive nuclei at 24 h, Library stock concentration: 80 uM
[20] = measured here: p53 positive nuclei at 24 h, Library stock concentration: 400 uM
[21] = measured here: p53 positive nuclei at 24 h, Library stock concentration: 2 mM
[22] = measured here: p53 positive nuclei at 24 h, Library stock concentration: 10 mM

O=C(Nc1ccccc1Br)NC1CCN(c2ccc(C(F)(F)F)cn2)C1 (centres undefined)
nuclei count, normalised [1, 3]: 102%
nuclei count, normalised [1, 4]: 96.3%
p53-positive nuclei, normalised [2, 5]: -0.163% (inactive)
p53-positive nuclei, normalised [2, 6]: -0.314%

CCCCC/C=C\C/C=C\C/C=C\C/C=C\CCCC(=O)C(F)(F)F
nuclei count, normalised ([1]; measured here: cell number at 24 h, concentration not given here): 108%
nuclei count, normalised ([1]; measured here: cell number at 48 h, concentration not given here): 109%
p53-positive nuclei, normalised ([2]; concentration not given here): -0.148% (inactive)
p53-positive nuclei, normalised ([2]; measured here: p53 positive nuclei at 24 h, concentration not given here): -0.0854%

Nc1ncn([C@@H]2O[C@@H](CO)[C@H](O)[C@@H]2O)c(=O)n1
nuclei count, normalised [1, 7]: 122%
nuclei count, normalised [1, 8]: 116%
nuclei count, normalised [1, 9]: 110%
nuclei count, normalised [1, 10]: 65.9%
nuclei count, normalised [1, 11]: 122%
nuclei count, normalised [1, 12]: 116%
nuclei count, normalised [1, 13]: 111%
nuclei count, normalised [1, 14]: 63.4%
p53-positive nuclei, normalised [2, 15]: -0.241% (inactive)
p53-positive nuclei, normalised [2, 16]: -0.762% (inactive)
p53-positive nuclei, normalised [2, 17]: -0.515% (inactive)
p53-positive nuclei, normalised [2, 18]: 0.325% (inactive)
p53-positive nuclei, normalised [2, 19]: 1.31%
p53-positive nuclei, normalised [2, 20]: -0.12%
p53-positive nuclei, normalised [2, 21]: 0.0304%
p53-positive nuclei, normalised [2, 22]: 0.106%

CC(=O)NC(CC(C)C)C(=O)NC(CC(C)C)C(=O)NC(C=O)CCCN=C(N)N (centres undefined)
nuclei count, normalised [1, 7]: 88.7%
nuclei count, normalised [1, 8]: 87.3%
nuclei count, normalised [1, 9]: 62.5%
nuclei count, normalised [1, 10]: 67.4%
nuclei count, normalised [1, 11]: 91.5%
nuclei count, normalised [1, 12]: 90.5%
nuclei count, normalised [1, 13]: 69%
nuclei count, normalised [1, 14]: 72.9%
p53-positive nuclei, normalised [2, 15]: 0.011% (inactive)
p53-positive nuclei, normalised [2, 16]: -0.0354% (inactive)
p53-positive nuclei, normalised [2, 17]: -0.0908% (inactive)
p53-positive nuclei, normalised [2, 18]: -0.0909% (inactive)
p53-positive nuclei, normalised [2, 19]: -0.0474%
p53-positive nuclei, normalised [2, 20]: -0.0442%
p53-positive nuclei, normalised [2, 21]: 0.0943%
p53-positive nuclei, normalised [2, 22]: -0.12%

CC(NC(=O)C(Cc1ccccc1)NC(=O)OCc1ccccc1)C(=O)CF (centres undefined)
nuclei count, normalised [1, 3]: 108%
nuclei count, normalised [1, 4]: 101%
p53-positive nuclei, normalised [2, 5]: -0.054% (inactive)
p53-positive nuclei, normalised [2, 6]: -0.116%

Reference: PubChem BioAssay AID1508601 (ICCB-Longwood Screening Facility, Harvard Medical School, 2020)
